Assay results as given in PubChem BioAssay (NCATS).
Records with an inconclusive call do not appear. Unmarked numbers belong to inactive results. Activity calls are given as the source filed them. Calls follow the shape of the dose curve; as a rule, active = well fitted cell-killing curve with a large enough effect; inconclusive = small, poorly fitted or top-dose-only effect, or effect the other way; inactive = flat fitted curve, though single readings scatter.

System: Tov-21-G
Assay: Primary qHTS to identify gynecologic anti-cancer compounds using libraries of approved drugs and bioactive compounds (AID 1345084); also: nearly all actives have a fitted effect of over 55% in size
Settings: Gynecologic cancer cell panel viability, ATPlite luminescence, 48 h; series mostly up to 57.5 µM; activity change, negative = cytotoxicity: at the top concentration
Outline: (§1)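 Measured: luminescence after ATPlite addition (15 min, RT). Exposure: 48 h, 37 C, 5% CO2.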
% is scaled to controls: 0 for no effect and ±100 for the full control effect; potency is read from the fitted curve at half-maximal effect.

Row | SMILES | activity change, negative = cytotoxicity | Potency
1 | COCCCNC(=O)c1ccc(Cn2c(=O)c3ccccc3n(Cc3ccc(C(C)C)cc3)c2=O)cc1 | 1.93% | –
2 | CN1CCC(NC(=O)c2cc(-c3c(O)cc(O)cc3Oc3ccc([N+](=O)[O-])cc3)on2)CC1 | – | 562 nM (active)
3 | Nc1nc2c(ncn2C2OC3COP(=O)(O)OC3C2O)c(=O)[nH]1 (centres undefined) | 8.58% | –
4 | CC(=O)O[C@H]1CC[C@]2(C)[C@H]3CC[C@]4(C)Oc5oc(C)cc(=O)c5C[C@H]4[C@]3(C)CC[C@H]2C1(C)C | -12.6% [at 25.3 µM] | –
5 | C/C=C(/C)C(=O)OC1C=C2C3C(C)C(C)C(OC(=O)C(C)C(C)O)CC3(C)CCC2(C)C2(C)CC(OC(C)=O)C3C(C)(C)C(O)C(=O)CC3(C)C12 (centres undefined) | 14.8% [at 25.3 µM] | –
6 | COC1C(OC(=O)/C=C/C=C/C=C/C=C/C(=O)O)CCC2(CO2)C1C1(C)OC1CC=C(C)C (centres undefined) | -4.22% [at 25.3 µM] | –
7 | COC1C=C(C)C(O)(CO)C2(C)CCCC(C)(C)C12 (centres undefined) | -4.1% | –
8 | C[C@H]1CC[C@@]2(OC1)O[C@H]1CC3[C@@H]4CC[C@@H]5C[C@@H](O[C@@H]6O[C@H](CO)[C@@H](O[C@@H]7O[C@H](CO[C@@H]8OC[C@@H](O)[C@H](O)[C@H]8O)[C@@H](O[C@@H]8O[C@H](CO)[C@H](O)[C@H](O)[C@H]8O)[C@H](O)[C@H]7O)[C@H](O)[C@H]6O)CC[C@]5(C)C4CC[C@]3(C)[C@H]1[C@@H]2C (some centres undefined) | -1.12% [at 11.6 µM] | –
9 | CCC(CC)(NC(=O)C(C)C)C(=O)N[C@@H](CCCN=C(N)N)C(=O)NC1(C(=O)NC(c2ccc(F)cc2)c2ccc(F)cc2)CCCC1 | 3.75% | –
10 | COc1ccc(S(=O)(=O)Nc2c(C)cc(C)cc2C)cc1 | -2.91% | –
11 | CC(C)OC(=O)N1CCC(Oc2ncnc3c2cnn3-c2ccc(S(C)(=O)=O)cc2F)CC1 | 8.6% | –
12 | O=C(NCCO)c1cccc(-c2cc(Nc3ccc(OC(F)(F)F)cc3)ncn2)c1 | 24.1% | –
13 | Cc1ccc(-c2c(C(=O)CCl)n(CCCO)c3ncnc(N)c23)cc1 | -23.7% | –

System: Tov112D
Assay: as above
Settings: Gynecologic cancer cell panel viability, ATPlite luminescence, 48 h; series mostly up to 57.5 µM; activity change, negative = cytotoxicity: at the top concentration
Outline: as §1

Row | SMILES | activity change, negative = cytotoxicity
14 | COc1ccccc1OCCNCC(O)CCOc1cccc2[nH]c3ccccc3c12 (centres undefined) | 1.53%
15 | O=C1COC2(CCN(S(=O)(=O)c3ccc(-c4ccc5cccnc5c4)cc3)CC2)CN1C1CC1 | -8.52%
16 | CC(C)c1ccc(NC(=O)Cn2cnc3c2c(=O)n(C)c(=O)n3C)cc1 | 7.84%
17 | CC(C)(C)C1CCN(C(=O)n2ncc(C(O)(c3ccccc3)c3ccccc3)n2)CC1 | -8.57%
18 | COc1ccc(NC(=O)c2ccc(C(=N)N(C)C)cc2)c(C(=O)Nc2ccc(Cl)cn2)c1 | 13.3%
19 | CC(C)=CCC/C(C)=C/COCC1OC(n2ccc(=O)[nH]c2=O)C(O)C1O (centres undefined) | -2.84% [at 38.5 µM]
20 | CC(C)(C)NC(=O)[C@H]1CC[C@H]2[C@@H]3CC[C@H]4NC(=O)CC[C@]4(C)[C@H]3CC[C@]12C | -2.02%
21 | COc1ccc(-c2cnc3c(-c4cccc5ncccc45)cnn3c2)cc1 | 15.6%
22 | CCOC(=O)c1cnn(-c2ccccc2)c1NC(=O)c1cc2nc(-c3ccco3)cc(C(F)(F)Cl)n2n1 | 7.08%
23 | C[C@]12CC[C@@H]3c4ccc(O)c(O)c4CC[C@H]3[C@@H]1CCC2=O | -1.51%
24 | COc1c(C(O)CC(C)C)ccc2c1C(=O)OCc1cc(C)cc(O)c1O2 (centres undefined) | -6.54% [at 38.5 µM]
25 | O=C(NCCCN1CCC2(CC1)OCc1ccccc12)[C@H]1CCCN1Cc1ccccc1 | -5.48%
26 | O=C(NCCN1CCC(n2c(=O)[nH]c3ccccc32)CC1)c1cc2cc(F)ccc2[nH]1 | 5.94%
27 | CCCCCc1ccc(/C=C/C(=O)Nc2cc(Cl)ccc2C(=O)O)cc1 | 0.425%
28 | CCCc1cc(C)n(C)c(=O)c1CN(C)C(=O)c1cc(-c2ccc(N3CCN(C(C)C)CC3)nc2)cc2c1cnn2C(C)C | 14.4%
29 | COc1c(C)cc(NC(=O)c2nn(Cc3ccc(F)cc3)c3c2CN(C(=O)c2ccc[nH]2)C[C@]3(C)C(N)=O)cc1C | 9.54% [at 11.6 µM]
30 | CC(=O)O[C@]1(C(C)=O)CC[C@H]2[C@@H]3CCC4=CC(=O)CCC4=C3[C@@H](c3ccc(N(C)C)cc3)C[C@@]21C | -6.85%
31 | COCCCNC(=O)c1ccc(Cn2c(=O)c3ccccc3n(Cc3ccc(C(C)C)cc3)c2=O)cc1 | 5.44%
32 | Nc1nc2c(ncn2C2OC3COP(=O)(O)OC3C2O)c(=O)[nH]1 (centres undefined) | -0.588%
33 | CC(=O)O[C@H]1CC[C@]2(C)[C@H]3CC[C@]4(C)Oc5oc(C)cc(=O)c5C[C@H]4[C@]3(C)CC[C@H]2C1(C)C | 2.34% [at 25.3 µM]
34 | C/C=C(/C)C(=O)OC1C=C2C3C(C)C(C)C(OC(=O)C(C)C(C)O)CC3(C)CCC2(C)C2(C)CC(OC(C)=O)C3C(C)(C)C(O)C(=O)CC3(C)C12 (centres undefined) | 0.453% [at 25.3 µM]
